Screens deposited in PubChem BioAssay by several laboratories.
Sampled rows, rich in hits. Any-hit rate of the full collection: about 1.9%.
S1P4 ag: agonists of human S1P4 receptor; S1P4-expressing cell line, agonist reporter assay; activation, % at 4.98 µM; 220,000 tested, 0.35% active; AID 1509; in the data active = activation above about 11%;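 note: 0% = DMSO vehicle and 100% = reference agonist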
S1P3 antagonist: S1P3 (human) receptor antagonism; CHO S1P3 NFAT-BLA reporter, FRET fluorescence, antagonist mode; 170,000 tested, 0.27% active; inhibition, % at 4.98 µM; Q99500; AID 485;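 active = inhibition above the plate cutoff, the mean inhibition of test wells on that plate plus 3 SD, cut at about 28% in these data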;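 note: cells challenged with S1P at its EC80 of 0.8 µM; blue over green emission ratio from cleaved BLA substrate after 4 h stimulation; 0% = S1P-stimulated wells and 100% = unstimulated DMSO-only wells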
Target sequence (Q99500 whole entry, looked up): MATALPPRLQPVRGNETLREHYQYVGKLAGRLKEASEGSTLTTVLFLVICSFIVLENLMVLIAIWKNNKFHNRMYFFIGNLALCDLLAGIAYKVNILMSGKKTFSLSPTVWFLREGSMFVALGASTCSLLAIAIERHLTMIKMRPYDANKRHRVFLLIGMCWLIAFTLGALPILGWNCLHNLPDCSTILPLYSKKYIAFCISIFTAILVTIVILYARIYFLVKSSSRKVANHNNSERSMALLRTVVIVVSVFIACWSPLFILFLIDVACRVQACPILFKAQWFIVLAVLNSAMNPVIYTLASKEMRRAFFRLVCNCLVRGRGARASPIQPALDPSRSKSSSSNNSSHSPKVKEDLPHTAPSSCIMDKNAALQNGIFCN
EP2 mod: modulators of human EP2 prostaglandin E2 receptor. induction, % at 25 µM. 260,000 tested, 0.83% active. EP2-expressing cells, cAMP HTRF FRET, PGE2 co-stimulation;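 active = compounds whose cAMP rise, as percent of the full-agonist control response, exceeds 60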;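 note: rat C6 glioma line stably carrying human EP2 under a CMV promoter; the protocol text gives 20 µM as final concentration; 100% = response of wells given 1 µM PGE2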
S1P4 antag: human S1P4 receptor antagonism; 220,000 tested, 0.26% active; AID 1510; O95977; S1P4-expressing cells, antagonist mode, reporter read-out; inhibition, % at 4.98 µM; in the data active = inhibition above about 29%;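 note: 0% = wells stimulated with agonist and 100% = vehicle wells without agonist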
EP2 antag: EP2 receptor (human) inhibition; P43116; inhibition, % at 25 µM; 260,000 tested, 0.52% active; C6 glioma cells expressing human EP2, cAMP TR-FRET; cells stimulated with saturating PGE2;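 active = percent inhibition above 40 after rounding to a whole number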;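 note: rat C6 glioma host cells with rolipram phosphodiesterase inhibitor present; the protocol text gives 20 µM as final concentration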
EP2 confirm: human EP2 receptor cAMP induction, negative in counter-screens. shares compounds with EP2 mod. C6 glioma EP2 cells, cAMP HTRF induction; plus low (about EC15) PGE2 agonist. calls only at 20 µM (by protocol). 1,300 tested, 47% active;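 active = cAMP induction above 50% in the main assay while under 30% in all four parallel counter assays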;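 note: rat C6 glioma cells stably expressing human EP2 receptor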
Active calls of the source: *; i = inactive; . = no result shown; + = active, no number.

SMILES	S1P4 ag	S1P3 antagonist	EP2 mod	S1P4 antag	EP2 antag	EP2 confirm
COc1ccc(Nc2nc(CC(=O)O)cs2)cc1	.	.	-38.0	.	10.9	.
CCc1ccc(NC(=S)N(CCN(C)C)Cc2cc3cccc(C)c3[nH]c2=O)cc1	.	.	-28.2	.	10.6	.
Cc1nccc2[nH]c(=O)c(C(=O)NC3CCCCC3C)cc12 (centres undefined)	1.5	6.3	73.7*	-28.6	6.9	i
CCN1C(=O)/C(=C2\SC(=S)N(CCCOC)C2=O)c2ccccc21	1.4	-8.1	39.3	-5.6	5.2	.
Cc1nn(Cc2cccnc2)c(=O)n2cccc12	.	.	22.5	.	.	.
FC(F)(F)c1nnc(-c2ccccc2)nc1Sc1ccc(Cl)cc1	0.9	.	42.0	-23.7	6.8	.
COc1ccc2c(c1)cc(C)c1nn(CC(=O)N(C(C)C)C(C)C)c(=O)n12	.	.	-36.0	.	4.2	.
CC1=CC2C(C(C)C)CCC(C)(O)C2CC1 (centres undefined)	.	.	65.4*	.	6.0	+
Cc1nc2cc(-c3sccc3-n3cccc3)nn2c(C)c1C	-0.9	.	25.6	23.6	.	.
CCn1c(=O)[nH]c2c(C(N)=O)nc(-c3cccs3)nc21	.	.	-14.9	.	5.5	.
CCOC(=O)c1sc(NC(=O)CN2C(=O)c3cccc4cccc(c34)C2=O)nc1C	-1.5	.	66.1*	2.7	-3.3	i
COc1ccc2cc(C(c3nnnn3C(C)(C)C)N3CCN(C)CC3)c(=O)[nH]c2c1 (centres undefined)	.	.	5.6	.	10.8	.
CCc1cc2cc(C)ccc2nc1SCC(=O)NCCc1ccc(OC)c(OC)c1	.	.	42.5	.	6.7	.
CC(=O)O[C@H]1C[C@@H](OC(C)=O)C(C)(C)C2C[C@@H](OC(C)=O)[C@]3(C)C([C@H](OC(C)=O)C[C@@]4(C)[C@H](c5ccoc5)OC(=O)[C@H]5O[C@]543)[C@]21C (some centres undefined)	.	.	70.1*	.	9.0	+
Cc1cccc(-n2c(CCn3nc(C)c([N+](=O)[O-])c3C)n[nH]c2=S)c1	-1.2	.	61.5*	-11.3	11.3	i
O=C(CN1CCN(Cc2ccccc2)CC1)Nc1ccccc1-c1ccccc1	-1.3	-1.9	65.8*	-8.1	18.2	i
CC[C@H](Cn1ncc2ccccc2c1=O)NC(=O)c1cnccn1	.	.	-23.9	.	.	.
CC1(c2ccccc2)CC(C)(C)N(C(=O)CSc2nnc(N)s2)c2ccccc21 (centres undefined)	1.0	5.2	48.6	-16.6	5.4	.
CCOc1cc(/C=C2\C(C)=C(C#N)c3nc(N)c(C#N)c(C)c32)ccc1OCC(=O)OC	.	.	-77.6	.	7.3	.
CCOc1ccc2c(c1)cc(C1OCCO1)c1nn(C)c(=O)n12	.	.	21.1	.	2.2	.
CSc1nc(Oc2ccccc2)c2sccc2n1	-3.4	.	66.3*	2.4	5.6	+
Cn1c(=O)[nH]c(=O)c2c1nc(NCc1ccco1)n2Cc1cccc2ccccc12	.	.	5.7	.	6.5	.
Cc1ccc(S(=O)(=O)n2c3ccc(F)cc3c3nc(C)sc32)cc1	1.0	12.5	94.9*	-21.9	4.7	+
CCOc1ccc(/C=C2\C(C)=C(C#N)c3nc(N)c(C#N)c(C)c32)cc1	.	.	-53.7	.	10.1	.
CCOc1ccc(C2NC(=O)C(O)=C2C(=O)c2cccs2)cc1 (centres undefined)	.	.	6.5	.	15.5	.
SMILES	S1P4 ag	S1P3 antagonist	EP2 mod	S1P4 antag	EP2 antag	EP2 confirm
C=CCSc1nc(Oc2ccccc2)c2sccc2n1	0.8	.	69.3*	3.4	8.2	i
CCCC(=O)N1c2ccc(-c3csc(NC(=O)c4cccc(OC)c4)n3)cc2CC1C (centres undefined)	.	.	-47.8	.	6.9	.
Cn1c2c(c3ccccc31)CCSC2=O	1.2	-8.5	6.1	-28.3	8.7	.
COCCn1c(SCC(=O)Nc2cccc3ccccc23)nnc1-c1ccoc1C	.	.	1.0	.	7.7	.
C=CCSc1nc2sc(C)c(C)c2c(=O)n1CC=C	2.5	.	71.2*	1.1	8.4	i
O=C(Cc1ccc2c(c1)OCO2)N1CCC(n2nc(-c3cccs3)ccc2=O)CC1	.	.	-33.1	.	.	.
COc1ccccc1N1CC(C(=O)OCC(=O)c2ccc(C)cc2)CC1=O (centres undefined)	.	.	-99.7	.	8.5	.
C=CCOc1ccc2c(c1)C(=NO)c1cc(OCC=C)ccc1-2	2.1	.	83.2*	-19.0	8.3	+
O=C1COc2ccccc2N1Cc1ccccc1Cl	1.1	-8.5	68.4*	-2.4	7.1	i
O=C(NCCn1nc(-c2cccs2)ccc1=O)c1ccco1	.	.	-12.7	.	0.7	.
C=CCSc1nccc(-c2cc(Cl)sc2Cl)n1	-1.2	.	66.8*	8.0	17.4	i
Cc1nnc2nnc3c4ccccc4ccc3n12	.	.	-33.5	.	12.5	.
C/C(CCC(C)C)=N\NC(=S)NCc1ccccc1	2.9	0.4	66.3*	-11.8	8.3	+
C=C[C@@](C)(O)CCC1C(=C)C[C@H](O)C2C(C)(C)CCCC12C (some centres undefined)	.	.	79.5*	.	9.9	+
COc1ccc(-c2nc(NC(C)=O)sc2-c2ccccc2)cc1	-0.9	2.9	62.0*	16.0	10.1	i
O=S(=O)(CC(O)CS(=O)(=O)c1ccc(Cl)cc1)c1ccccc1 (centres undefined)	2.6	5.2	18.0	1.4	6.7	.
CCOC(=O)c1c(NC(=O)c2ccncc2)sc(C)c1C	-0.4	-5.5	74.2*	8.5	7.2	+
Cc1cc2ccccn2c1C(=O)c1ccc(Cl)cc1	-2.3	.	65.1*	-1.7	5.8	i
CCCc1nn(CC(=O)N(Cc2cccnc2)C2CC2)c(=O)c2cc3ccsc3n12	.	.	-38.5	.	.	.
COc1ccc(N2C(=O)N(Cc3ccc(C)cc3)c3ccccc3S2(=O)=O)cc1	3.1	0.3	78.7*	-17.1	3.8	+
Cn1c(=O)c(NCCc2ccccc2)c2c3c(cccc31)C(=O)c1ccccc1-2	1.8	.	77.2*	-12.8	1.8	+
CCOC(=O)c1c(NC(=O)c2c(Br)cnn2CC)sc(C)c1C	1.9	.	72.7*	-17.4	14.3	+
Cc1cc(NC(=O)Cn2nnc3sc4c(c3c2=O)CCC(C(C)(C)C)C4)no1 (centres undefined)	1.2	-18.0	50.8	-13.5	7.1	i
CCOCC(=O)Nc1cc(C(F)(F)F)ccc1Oc1cccc(Br)c1	-2.5	.	65.2*	-5.4	11.3	+
Cc1cc(SCCC(=O)O)nc2ccccc12	-1.1	.	.	-6.8	12.1	.
CCOCCCNC(=S)N(CCc1ccccc1)Cc1cc2cc(C)ccc2[nH]c1=O	.	.	-33.7	.	24.2	.
COc1ccc2[nH]c(=O)c(CN(Cc3ccc(Cl)cc3)C(=O)c3ccc(OC)c(OC)c3)cc2c1	.	.	-24.1	.	11.7	.
COc1ccc(N2CCN(c3nc4c(c(=O)[nH]c(=O)n4C)n3Cc3cccc(C)c3)CC2)cc1	-0.2	-2.8	70.1*	-11.9	7.4	i
COc1ccc2c(c1)c1nc3ccccc3nc1n2CCCN1C(=O)c2ccccc2C1=O	0.8	-7.2	5.3	-15.3	14.2	.
